Data on 50 compounds can be found in PubChem BioAssay AID1768 (National Center for Advancing Translational Sciences (NCATS), 2009).

Out of some 270,000 compounds screened, about 620 (0.23%) were called active. Roughly 12% stayed inconclusive and do not appear here. Many of the other results were omitted from the sample, so actives are more common in it than they were. A number with no mark means an inactive call. Calls come from the whole dose curve; as a rule, active = well fitted inhibition curve with a large enough effect in the polarisation, with a control signal flat (not every such curve was filed as active); inconclusive = small, poorly fitted or top-dose-only effect, or effect the other way, or a change in a side signal; inactive = no such curve, though single readings can be large or run the other way; the % refers to the polarisation.
Potency is the fitted concentration of half-maximal effect.

Chain of Menin (Homo sapiens) (O00255 whole entry, looked up, the tested form may be a part): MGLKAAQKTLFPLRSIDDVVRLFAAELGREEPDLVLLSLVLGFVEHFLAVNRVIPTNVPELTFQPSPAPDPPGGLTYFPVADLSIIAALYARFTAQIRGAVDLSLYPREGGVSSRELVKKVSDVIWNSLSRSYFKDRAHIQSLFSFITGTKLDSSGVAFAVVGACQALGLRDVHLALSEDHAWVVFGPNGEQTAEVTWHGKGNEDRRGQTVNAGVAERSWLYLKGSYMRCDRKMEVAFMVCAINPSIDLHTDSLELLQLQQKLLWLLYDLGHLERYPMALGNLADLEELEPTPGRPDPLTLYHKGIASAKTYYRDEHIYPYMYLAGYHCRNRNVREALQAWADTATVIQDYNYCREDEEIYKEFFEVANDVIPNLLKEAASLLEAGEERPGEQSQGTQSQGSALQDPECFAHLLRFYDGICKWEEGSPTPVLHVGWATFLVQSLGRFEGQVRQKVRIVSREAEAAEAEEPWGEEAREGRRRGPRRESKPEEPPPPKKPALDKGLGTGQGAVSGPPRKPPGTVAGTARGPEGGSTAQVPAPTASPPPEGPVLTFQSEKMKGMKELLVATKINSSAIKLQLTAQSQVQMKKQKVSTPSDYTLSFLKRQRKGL

This experiment addresses Menin (Homo sapiens) (UniProt O00255). Put plainly: qHTS Assay for Inhibitors Targeting the Menin-MLL Interaction in MLL Related Leukemias: Competition With Texas Red Labeled MLL-derived Mutant Peptide. For FP activity change, negative = inhibition: % of control where 0% means no effect. To be noted: fluorescence polarization; series mostly up to 61.6 µM; FP activity change, negative = inhibition: at the top concentration. An excerpt:
qHTS Assay for Inhibitors Targeting the Menin-MLL Interaction in MLL Related Leukemias NIH Chemical Genomics Center [NCGC] NIH Molecular Libraries Probe Centers Network [MLPCN] MLPCN Grant: MH084875-01A1 Assay Submitter (PI): Jolanta Grembecka, Tomasz Cierpicki, University of Virginia Translocations of the MLL (Mixed Lineage Leukemia) gene are frequently found in human leukemias affecting both children and adults. Fusion of MLL to one of more than 60 genes results in generation of oncogenic proteins upregulating Hox genes, which are vital to blood cell development. Patients harboring fusion of the MLL gene suffer from aggressive leukemias and respond poorly to available therapies. All of the oncogenic fusion proteins have a preserved N-terminal fragment of MLL that has been identified to interact with menin. It has been recently discovered that association with menin is critical to the leukemogenic activity of the MLL fusion oncoproteins. Selective targeting of the menin-MLL interaction could provide an attractive therapeutic approach to develop novel drugs for MLL-related leukemias. Small molecules blocking the menin-MLL interaction should reverse the oncogenic potential of MLL fusion proteins. We have developed and optimized a fluorescence polarization-based assay for the identification of Menin-MLL inhibitors. The assay was run employing two different MLL-derived peptides. The present assay uses a 12 amino acid peptide labeled with fluorescein at its N-terminus. This peptide consists of the menin high affinity binding motif from MLL and is potently bound by menin. Another peptide with a mutated sequence, labeled with Texas Red, was used in parallel as a less stringent screen for inhibitors.
The Menin protein, the MLL-wild type (w.t.) derived peptide (N-terminal 12 amino acids), the MLL-derived peptide labeled with Texas Red and the MLL-w.t. peptide labeled with Fluorescein were kindly supplied by laboratory of Dr. Jolanta Grembecka, University of Virginia. All protein and peptide solutions were stored in single use aliquots at -80C. The Eu3+ Cyrptate-conjugated mouse monoclonal antibody anti-6 Histidine (Eu3+-AB) and the Streptavidin-XL665 conjugate (XL665) were purchased from Cisbio International (Bedford, MA). All antibody and XL665 conjugate solution stocks were stored in single use aliquots at -20C. The Buffer components for all assays were purchased from Sigma-Aldrich (St. Louis, MO) and Invitrogen (Carlsbad, CA). FP Assay Reagents: 1. FP reaction buffer: 50 mM Tris-HCl pH 7.5, 50 mM NaCl, 1mM DTT. Before use, 0.05% BSA is added. 2. Menin protein, MLL-w.t. labeled with fluorescein, MLL-mutant peptide labeled with texas red. Stored in singe use aliquots at -80C. 3. MLL-w.t. unlabeled peptide as positive control: 10 uM final in FP buffer. FP Assay Procedure: 1. Prepare Menin at 200 nM, MLL-w.t.-fluorescein at 25 nM, and MLL-mutant-texas red at 50 nM mixture in FP buffer. 2. Prepare Menin at 200 nM, MLL-w.t.-fluorescein at 25 nM, MLL-mutant-texas red at 50 nM, and 10 uM MLL-w.t. unlabeled mixture in FP buffer. 3. Prepare MLL-w.t.-fluorescein at 25 nM and MLL-mutant-texas red at 50 nM mixture in FP buffer. 3. Dispense 4 ul per well of reagent in step 1 in columns 2, 4 - 48 in a black 1536 well plate, dispense 4 ul per well of reagents from steps 2 and 3 in columns 1 and 3 respectively. Incubate plate at ambient for 15 minutes. 4. Transfer 23 nl per well of compound to plate and incubate at ambient for 1 hr. 5. Read fluorescence polarization for each label using the PerkinElmer Envision. Envision protocol for fluorescein: FITC FP Dual Enh Mirror, Excitation filter 480, Emission filter (1) P-pol 535, Emission filter (2) S-pol 535 Envision protocol for texas red: FP Dual Enh Mirror, Excitation filter 555, Emission filter (1) P-pol 632, Emission filter (2) S-pol 632
For orientation: In qHTS, concentration-response curves come from the screen itself.
As to `Cc1noc(C)c1-c1ccc2ncnc(NCc3ccc4[nH]ccc4c3)c2c1`, the “FP activity change, negative = inhibition” value is 28.6%. Same read-out and setting: to `CC(=O)N1c2ccc(S(=O)(=O)N3CCC(C(=O)NC4CCCC(C)C4C)CC3)cc2CC1C` (stereo not given) belongs -6.75%; to `CCOC(=O)C(Cc1ccc(N)cc1)N1C(=O)c2ccccc2C1=O` (stereo not given), -0.825%; to `O=C1CCN(Cc2ccccc2)CCN1[C@H](CSc1ccccc1)c1ccccc1`, -15.5%. In the case of `CCOC(=O)c1cccc(NC(=O)C2CCN(c3ncnc4c3nc3n4CCCCC3)CC2)c1`, the “FP activity change, negative = inhibition” value is -10.2%. Turning to `CCC(=O)c1cn(CCOc2ccccc2OC)c2ccccc12`, the “FP activity change, negative = inhibition” value was 33.7%. Still for that read-out and setting: to `Cc1ccc(CNC(=O)C2CCCN2S(=O)(=O)c2ccc3c(c2)C(C)(C)C(=O)N3C)cc1` (stereo not given) belongs 2.45%; to `Cc1nc2ccc(C(=O)N(C)CC3CCCN(CCc4ccc(Cl)cc4)C3)cc2[nH]1` (stereo not given), 0.888%. Consider `Cc1ccc(SCC(CC(C)C)N2CCN(CCc3ccccc3)CCC2=O)cc1` (stereo not given), for which the “FP activity change, negative = inhibition” value was -8.63%. For the compound `CC1CCN(C2=NC(=O)/C(=C/c3ccc(O)cc3)S2)CC1`, the “FP activity change, negative = inhibition” value was -0.925%. Same read-out and setting: in the case of `CC1CCCN(CC(=O)Nc2cc(Cl)ccc2Oc2ccccc2)C1` (stereo not given) it was -19.8%; in that of `Cc1c(CN2CC[C@@H](N3CCN(c4ccccn4)CC3)[C@H](O)C2)[nH]c2ccc(F)cc12`, -9.78%; in that of `CCC(C)(C)NC(=O)C(c1ccc(OC)cc1)N(C(=O)CCC(=O)Nc1cc(C)on1)c1ccc(OC)cc1OC` (stereo not given), -17.8%. The same measure, in the same setting: to `CCc1cccc(C)c1N1C(=O)CN(Cc2ccccc2)C1=S` belongs 32.1%. As for `Cc1ccc(C(=O)NC23CC4CC(CC(C4)C2)C3)c(Cl)c1`, the “FP activity change, negative = inhibition” value is -16.7%. Consider `COc1cccc(CCNC(=O)c2cccc(NC(=O)C3=C(C)OCCS3)c2)c1`, for which the “FP activity change, negative = inhibition” value is -0.071%. With `Cc1ccccc1OCC(=O)Nc1ccc(S(=O)(=O)N2CCOCC2)cc1`, the “FP activity change, negative = inhibition” value is 30.5%. As to `Cc1ccc(C(=O)Nc2nnc(-c3cccs3)s2)cc1C`, the Potency is 10 µM (active). In the case of `CCC1Sc2ccc(S(=O)(=O)CCC(=O)NCc3cccs3)cc2NC1=O` (stereo not given), the “FP activity change, negative = inhibition” value is 3.79%. The same measure, in the same setting: to `COC(=O)c1ccc(CN2C(=O)NC(c3ccccc3)(c3ccccc3)C2=O)o1` belongs -16.5%; to `CC(C)CN(Cc1c(O)ccc2c(=O)c(-c3ccccc3)coc12)CC(C)C`, 16.6%. The same measure, in the same setting: in the case of `CN(Cc1ccccc1)C(=O)C1CCCN(c2ncnc3c2nc2n3CCCCC2)C1` (stereo not given) it was -7.48%; in that of `O=C(NCCc1cccc(F)c1)C1CCCN(c2nc3ccccc3s2)C1` (stereo not given), -11.9%; in that of `Cc1ccc(OCC(=O)Nc2ccc(N3CCN(C(=O)c4ccco4)CC3)cc2)c(C)c1`, -25.9%. Regarding `CC(C)c1ccc(NC(=O)C2CCCN(S(=O)(=O)c3cccnc3)C2)cc1` (stereo not given), the “FP activity change, negative = inhibition” value is -12.3%. Still for that read-out and setting: in the case of `COc1ccc(N2CCN(S(=O)(=O)CCNC(=O)C34CC5CC(CC(C5)C3)C4)CC2)cc1` it was -25%; in that of `Cc1c(C)c2ccc(OCC(=O)N3CCN(c4cccc(Cl)c4)CC3)cc2oc1=O`, 7.56%; in that of `CCOCCCn1c(SCC(=O)Nc2cc(OC)ccc2OC)nc2ccccc2c1=O`, 15.9%. Take `CCOc1ccc(NC(=O)c2nc(SCC)ncc2Cl)cc1`: the “FP activity change, negative = inhibition” value was -7.71%.

Turning to `O=C(NCCc1c[nH]c2ccccc12)C1CCN(Cc2ccc(Br)cc2)CC1`, the “FP activity change, negative = inhibition” value is -2.52%.

Regarding `COc1ccc(CCNC(=O)CSCc2ccc(Br)cc2)cc1OC`, the “FP activity change, negative = inhibition” value was -14.4%. Consider `O=C(COC(=O)c1c2c(nc3ccccc13)/C(=C\c1cccs1)CCC2)Nc1ccccc1Cl`, for which the Potency was 14.1 µM (active).

Turning to `O=S(=O)(Nc1cccc(Oc2ccc(Cl)cc2)n1)c1ccc(F)cc1`, the “FP activity change, negative = inhibition” value was 41.6%. For the compound `COc1ccc(CNC(=O)/C(C#N)=C/c2cccc(OC)c2OC)cc1`, the “FP activity change, negative = inhibition” value is -18.7%. `C=C1C(=CC=C2CCC[C@@]3(C)[C@@H]2CC[C@H]3[C@H](C)CCCC(C)C)C[C@@H](O)C[C@@H]1O`: the “FP activity change, negative = inhibition” value is -6.01%.

`COc1ccc(-c2ccc(OC)c(C3C4C=CCC(C)C4C(=O)N3Cc3ccccc3)c2)cc1C` (stereo not given): the “FP activity change, negative = inhibition” value was -28.8%.

Take `CC(=O)N1CCOc2ccc(S(=O)(=O)N3CCN(c4cccc(C(F)(F)F)c4)CC3)cc21`: the “FP activity change, negative = inhibition” value is 14.8%.

`CC(C)C[C@@H](COc1ccccc1)N1CCN(CC(C)C)CCC1=O`: the “FP activity change, negative = inhibition” value was -8.58%. Still for that read-out and setting: to `O=C(O)C1CC=CC2CCN(C3CCCCC3)C(=O)C21` (stereo not given) belongs 2.51%; to `COc1ccc(CCNC(=O)c2cnc(Cl)c(Cl)c2)cc1`, 13.2%; to `O=C(c1cc(C(=O)N2CCN(c3ccc(F)cc3)CC2)cc([N+](=O)[O-])c1)N1CCN(c2ccc(F)cc2)CC1`, 2.04%. Still for that read-out and setting: in the case of `CCn1c(Cc2ccc(OC)cc2)nnc1SCC(=O)Nc1ccc(N2CCOCC2)cc1` it was 3.37%.

Turning to `CCOC(=O)[C@H]1[C@H]2COc3cc(OC)ccc3[C@@H]2N2C(=O)N(c3ccc(Br)cc3)C(=O)[C@@]12C`, the “FP activity change, negative = inhibition” value was 2.14%. As for `Cc1ccc(C(=O)Oc2coc(CSc3nnc(NC(=O)c4cccs4)s3)cc2=O)cc1C`, the “FP activity change, negative = inhibition” value is -14.4%. As for `NS(=O)(=O)c1ccc(CNC(=O)c2cccc(Oc3ccccc3)c2)cc1`, the “FP activity change, negative = inhibition” value is -21.7%. On to `Cc1cccc(S(=O)(=O)N2CN(CC3CCCO3)c3nc4ccccc4nc32)c1` (stereo not given), for which the “FP activity change, negative = inhibition” value is 20.6%. On the same count and under the same terms, in the case of `CCc1ccc(CN(C)C(=O)C2CCC(=O)N(Cc3cccc(OC)c3)C2)nc1` (stereo not given) it was -5.46%.

Regarding `CCN1CC=C2C(C#N)=C(N)C(C#N)(C#N)[C@H](c3ccoc3)[C@H]2C1`, the Potency is 17.8 µM (active).

As to `CNC(=O)[C@]1(C(F)(F)F)C[C@H](CCc2ccccc2)CCCO1`, the “FP activity change, negative = inhibition” value was 3.94%.

As to `Cc1cc(C)nc(N/N=C/c2c(CO)cnc(C)c2O)n1`, the “FP activity change, negative = inhibition” value is -1.68%.
